HP1b binding inh: HTS for Inhibitors of HP1-beta Chromodomain Interactions with Methylated Histone Tails; AlphaScreen HP1-beta / biotin-H3K9me3 peptide binding; Potency, µM (series often up to 114 µM), for inactives: top-dose activity change, negative = inhibition, usual class: inhibitors; actives 0.56% (n = 390,000); note: nearly all actives have a fitted effect of over 70% in size
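Compound inhibition of the preformed complex between 50 nM HP1-beta and 50 nM biotinylated H3K9me3 peptide was read by AlphaScreen. Buffer was PBS pH 7.4 with 0.01% Tween-20. Incubations ran 30 min at room temperature, with 10 ug/mL donor/acceptor beads.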
BAZ2B block: qHTS Assay for Inhibitors of BAZ2B. AlphaScreen BAZ2B-H3K14Ac peptide displacement. actives 4.4% (n = 360,000). Potency, µM (series often up to 114 µM), for inactives: at the highest dose activity change, negative = inhibition, usual class: inhibitors. Bromodomain adjacent to zinc finger domain protein 2B (Homo sapiens), Q9UIF8; note: % is set by controls: 0 for no effect and ±100 for the full control effect; nearly all actives have a fitted effect of over 60% in size
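AlphaScreen displacement: compounds (up to 110uM) incubated 30 min at room temperature with a preformed 50 nM BAZ2B/50 nM biotinylated H3K14Ac peptide complex in PBS pH 7.4 with Tween-20. Donor and acceptor beads at 10 ug/mL final added, 20 min light-protected before reading.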
G9a inh: qHTS Assay for Inhibitors of Histone Lysine Methyltransferase G9a; AID 504332, 2011; Potency, µM (top dose mostly 102 µM), for inactives: at the top dose activity, negative = inhibition, most hits filed as inhibitors; G9a H3K9 monomethylation, AlphaScreen, 2 h; actives 8.8% (n = 350,000); note: % is set by controls: 0 for no effect and ±100 for the full control effect; nearly all actives have a fitted effect of over 75% in size
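Step 1: enzyme (final 20 nM) with compound, 15 min RT. Step 2: substrate peptide 500 nM and SAM 20 uM, 2 h RT. Step 3: anti-H3K9me1 antibody and AlphaScreen beads, 10 min, then plate read.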
JMJD2A Tudor: qHTS Assay for Inhibitors of JMJD2A-Tudor Domain; AID 504339, 2011; actives 4.4% (n = 390,000); Lysine-specific demethylase 4A (Homo sapiens), O75164; Potency, µM (titrated, usually from 114 µM), inactives show at the top dose activity change, negative = inhibition, hits mostly inhibitors; AlphaScreen JMJD2A-Tudor / H3K4me3 peptide binding; note: % is set by controls: 0 for no effect and ±100 for the full control effect; nearly all actives have a fitted effect of over 50% in size
TDP1 block: qHTS Assay for Inhibitors of Tyrosyl-DNA Phosphodiesterase (TDP1); AID 485290, 2010; Tyrosyl-DNA phosphodiesterase 1 (Homo sapiens), Q9NUW8; actives 0.28% (n = 350,000); recombinant TDP1, AlphaScreen DNA substrate cleavage; Potency, µM (series often up to 130 µM), without a hit: at the top dose activity change, negative = inhibition, hits mostly inhibitors; note: % is set by controls: 0 for no effect and ±100 for the full control effect; nearly all actives have a fitted effect of over 40% in size
Target sequence (Q9NUW8 whole entry, looked up): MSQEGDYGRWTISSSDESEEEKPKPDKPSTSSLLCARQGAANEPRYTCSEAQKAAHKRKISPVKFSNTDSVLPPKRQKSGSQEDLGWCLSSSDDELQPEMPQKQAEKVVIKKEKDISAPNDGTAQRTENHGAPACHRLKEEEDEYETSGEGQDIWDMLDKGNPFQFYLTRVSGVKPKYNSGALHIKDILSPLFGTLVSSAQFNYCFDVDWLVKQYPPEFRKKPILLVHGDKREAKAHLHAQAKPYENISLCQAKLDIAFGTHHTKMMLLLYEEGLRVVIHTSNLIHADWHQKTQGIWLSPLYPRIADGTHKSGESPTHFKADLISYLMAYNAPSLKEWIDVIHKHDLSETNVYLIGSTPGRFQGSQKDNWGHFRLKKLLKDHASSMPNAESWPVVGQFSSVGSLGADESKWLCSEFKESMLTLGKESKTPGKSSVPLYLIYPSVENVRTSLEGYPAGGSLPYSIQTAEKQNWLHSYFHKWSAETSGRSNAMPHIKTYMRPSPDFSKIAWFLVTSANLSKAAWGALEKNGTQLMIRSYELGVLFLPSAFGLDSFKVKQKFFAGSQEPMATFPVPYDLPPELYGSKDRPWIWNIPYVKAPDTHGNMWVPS
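Steps: enzyme plus compound, 15 min RT; add biotin/phosphotyrosine-FITC oligonucleotide (15 nM final), react 5 min; add donor/acceptor beads (10 ug/ml final), 10 min; read AlphaScreen. Tdp1 at 1 nM final.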
Sfp inh: qHTS Assay for Inhibitors of Bacillus subtilis Sfp phosphopantetheinyl transferase (PPTase) | 4'-phosphopantetheinyl transferase ffp (Bacillus subtilis), Q9F4F7 | Biochemical Sfp PPTase activity, qHTS | Potency, µM, for the others: largest response in the series, negative = inhibition, hits mostly inhibitors | actives 3.5% (n = 310,000);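 note: the enzyme is Sfp with the accession as filed and its product quenches rhodamine fluorescence; 0% = enzyme reaction without inhibitor and -100% = no enzyme wells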
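With Hepes-Na pH 7.6 buffer containing 10 mM MgCl2, Sfp (15 nM) modified BHQ-2-YbbR (12.5 uM) using rhodamine-CoA (5 uM). Two reads 30 minutes apart at 525/598 nm yielded each well's rate.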
Numbers without * were called inactive; [ ] = another dose, or the depositor's remark. The list is not random: actives were taken first. Their share in the collection is about 12%. Calls come from the whole dose curve; as a rule, active = well fitted curve in the direction sought with a large enough effect; inconclusive = small, poorly fitted or top-dose-only effect, or another doubt; inactive = no such curve, though single readings can be large; an effect the other way counts as inactive or inconclusive. Potency is the fitted concentration of half-maximal effect.

Screening O=C(CCSc1nc2ccccc2o1)N1CCOCC1 returned HP1b binding inh 40%, BAZ2B block -8%, G9a inh 14µM*, JMJD2A Tudor -9%, TDP1 block 7%[56.1 µM] and Sfp inh -5%.
O=c1oc2cc([N+](=O)[O-])ccc2nc1/C=C(\O)c1cccc(Br)c1 was read as HP1b binding inh 14%, BAZ2B block inconclusive, G9a inh 20µM*, JMJD2A Tudor inconclusive and Sfp inh 5%.
`CCCn1c(O)c(C=Nc2ccccc2)sc1=S` gave HP1b binding inh 25%, BAZ2B block -12%, G9a inh -24%, JMJD2A Tudor -22%[11.4 µM], TDP1 block -3% and Sfp inh 8%.
`O=C(CN1C(=O)c2ccc([N+](=O)[O-])cc2C1=O)Nc1nccs1` gave HP1b binding inh 12%, BAZ2B block -32%, G9a inh 50µM*, JMJD2A Tudor -14%, TDP1 block 2% and Sfp inh -27%.
For COc1ccc(CN2CCN(C(=O)c3cccnc3)CC2)cc1Br the results were HP1b binding inh inconclusive, BAZ2B block 35µM*, G9a inh 18µM*, JMJD2A Tudor 3.2µM*, TDP1 block -5% and Sfp inh 79µM*.
`CS(=O)(=O)c1cnc2c(S(=O)(=O)c3ccccc3)cnn2c1N` gave HP1b binding inh 1%, BAZ2B block -25%, G9a inh inconclusive, JMJD2A Tudor 28µM*, TDP1 block 3% and Sfp inh 8%.
Screening COc1ccccc1-c1nc(C#N)c(N2CCN(c3ccccc3)CC2)o1 returned HP1b binding inh inconclusive, BAZ2B block 11µM*, G9a inh inconclusive, JMJD2A Tudor inconclusive, TDP1 block 9% and Sfp inh 11%.
`Cc1ccc(N2C(=O)CC(Sc3ccccc3C(=O)O)C2=O)cc1` (centres undefined) gave HP1b binding inh 40%, BAZ2B block -7%, G9a inh inconclusive, JMJD2A Tudor inconclusive, TDP1 block -2% and Sfp inh inconclusive.
For COc1ccccc1-c1noc(-c2ccc(N3CCN(c4ccccc4)CC3)c([N+](=O)[O-])c2)n1 the results were HP1b binding inh 59%, BAZ2B block -2%, G9a inh -8%[59 µM], JMJD2A Tudor 0% and TDP1 block 9%.
O=C(NC1CCS(=O)(=O)C1)c1cccs1 (centres undefined) was read as HP1b binding inh 25%, BAZ2B block 1%, G9a inh 16%, JMJD2A Tudor -1%, TDP1 block -8% and Sfp inh -1%.
For Cc1nn(Cc2ccccc2)c(Cl)c1/C=C1\NC(=S)NC1=O the results were HP1b binding inh 12%, BAZ2B block -24%, G9a inh 40µM*, JMJD2A Tudor -21%, TDP1 block -1% and Sfp inh 40µM*.
`COc1cccc(NC(=O)CN(C)C(=O)c2ccc3[nH]c4c(c3c2)CC(C)CC4)c1` (centres undefined) gave HP1b binding inh 8%, BAZ2B block 40µM*, G9a inh 35µM*, JMJD2A Tudor inconclusive and TDP1 block 2%.
`Cc1cc(C)c2c(c1)N[C@H](c1cccs1)[C@@H]1CCO[C@H]21` gave HP1b binding inh 27%, BAZ2B block -3%, G9a inh 3%, JMJD2A Tudor -10%, TDP1 block 1% and Sfp inh 14%.
`O=C1ON=C(c2ccccc2)/C1=C/c1ccc(O)c(O)c1` gave HP1b binding inh 8.9µM*, BAZ2B block 28µM*, G9a inh 25µM*, JMJD2A Tudor 14µM* and Sfp inh 50µM*.
`COc1ccc(NC2c3ccccc3C(=O)N2Cc2ccc3c(c2)OCO3)cc1` (centres undefined) gave HP1b binding inh inconclusive, BAZ2B block 50µM*, G9a inh 45µM*, JMJD2A Tudor 40µM* and Sfp inh -11%.
`COc1ccc2ccccc2c1CNC(C)CCc1ccccc1` (centres undefined) gave HP1b binding inh -1%, BAZ2B block -15%, JMJD2A Tudor 79µM*, TDP1 block 3% and Sfp inh -17%.
`COc1cccc(-c2nc(CS(=O)CC(=O)NC(C)CCc3ccccc3)c(C)o2)c1` (centres undefined) gave HP1b binding inh 5%[57 µM], BAZ2B block -28%, G9a inh inconclusive, JMJD2A Tudor -17%, TDP1 block 5% and Sfp inh -1%.
Screening CC(C)c1ccc(/C=c2\sc3n(c2=O)C(N)=C(C#N)C(c2ccc(C(C)C)cc2)C=3C(N)=O)cc1 (centres undefined) returned HP1b binding inh 17% and JMJD2A Tudor -12%.
`COc1cc(C2C(C#N)=C(N)Oc3cc(O)ccc32)cc2c1OCO2` (centres undefined) gave HP1b binding inh inconclusive, BAZ2B block -11%, G9a inh -2%[59 µM], JMJD2A Tudor 2%[11.4 µM], TDP1 block 11% and Sfp inh 79µM*.
Screening O=C(N/N=C/c1ccccc1Br)c1cccc(S(=O)(=O)N2CCOCC2)c1 returned HP1b binding inh 36%, BAZ2B block 4%, G9a inh -14%[12.7 µM], JMJD2A Tudor -20% and TDP1 block 4%.
For Cc1nn(-c2ccc(N3CCCC3)nn2)c(C)c1CCC(=O)N1CCN(c2ccccc2F)CC1 the results were HP1b binding inh 4%, BAZ2B block -26%, G9a inh 12%[59 µM], JMJD2A Tudor -25% and TDP1 block 5%.
Screening Cc1ccc(N(CC(=O)NCc2ccco2)C(=O)CCC(=O)Nc2nccs2)cc1 returned HP1b binding inh 19%, BAZ2B block -13%, G9a inh 11%[12.7 µM], JMJD2A Tudor -6% and Sfp inh 6%.
Screening COc1ccc([N+](=O)[O-])cc1NC(=O)CSc1ccc2ccccc2c1 returned HP1b binding inh -5%, BAZ2B block -30%, G9a inh inconclusive, JMJD2A Tudor -17%, TDP1 block 5% and Sfp inh 3%.
For COc1ccccc1N1CCN(C(=O)CCS(=O)(=O)c2cc(Br)cc3c2N(C(=O)C2CC2)CC3)CC1 the results were HP1b binding inh 22%, BAZ2B block -1%, G9a inh -18%[59 µM], JMJD2A Tudor -11% and TDP1 block 5%.
`CCOc1ccc(CC(=O)N/N=C(\C)c2cccnc2)cc1OCC` gave HP1b binding inh 15%, BAZ2B block -11%, G9a inh 3%, JMJD2A Tudor -5%, TDP1 block 4%[56.1 µM] and Sfp inh 4%.
For S=C(NCc1ccco1)N1CCN(Cc2ccco2)CC1 the results were HP1b binding inh inconclusive, BAZ2B block inconclusive, G9a inh 7.1µM*, JMJD2A Tudor 4.5µM*, TDP1 block -5% and Sfp inh -30%.

Screening results: PubChem BioAssay, National Center for Advancing Translational Sciences (NCATS)
